Source: PubChem (National Center for Advancing Translational Sciences (NCATS))
Hits are enriched below; roughly 5.5% of the tested compounds scored in any of these assays.
Gal4-VP16 FLuc: counter-screen for ROR gamma inhibitors: Gal4-VP16 reporter. Drosophila S2 Gal4-VP16 UAS-luciferase, luminescence, 20 h. Potency, µM (highest dose often 53.6 µM), usual class: inhibitors. 310,000 compounds, 3.5% hits;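 further: Gal4-VP16 expression switched on by copper sulfate through the metallothionein promoter; nearly all actives have a fitted effect of over 50% in size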
CtBP-E1A inh: CtBP/E1A binding inhibition | AlphaScreen GST-E1A/His-CtBP binding, 1536-well; active compounds read low | activity change, % (concentration not given with the values) | 340,000 compounds, 0.49% hits | AID 651724; in the data active means activity change below about -65%; inconclusive means mostly about -30% to -63%
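GST-E1A and His-tagged CtBP (125 nM each as 5X stock) were preincubated with pin-transferred compound for 2 h at 37 °C in the dark, then glutathione donor and nickel acceptor beads were added for 1 h before AlphaScreen reading.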
Six1-Eya2 inh: Six1/Eya2 interaction inhibition | AlphaScreen GST-Six1/His-Eya2 binding, biochemical; active compounds read low | Q15475+O00167 | 360,000 compounds, 0.56% hits | activity change, % (concentration not given with the values); in the data active means activity change below about -65%; inconclusive means mostly about -30% to -63%
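AlphaScreen luminescence read after one hour at 37 °C in darkness. Pin-transferred compounds met GST-Six1 and His-Eya2 protein (5X stock 250 nM/500 nM) plus glutathione donor and Ni-chelate acceptor beads (5X, 50 ug/mL).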
CBFb RUNX1 block: CBF-beta/RUNX1 interaction disruption; Potency, µM (top dose mostly 59.8 µM), actives largely listed as inhibitors; AID 1477; AlphaScreen CBFb-His/RUNX1-biotin binding, biochemical; 230,000 tested, under 10 active
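Bead-based AlphaScreen assay; binding partners His-tagged CBF-beta and biotinylated RUNX1 at 30 nM each. Compound exposure 15 min after a 20-min protein preincubation; bead step 90 min; all steps at room temperature.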
MBNL1 CUG block: MBNL1-poly(CUG) RNA binding inhibition. Potency, µM (top dose mostly 57.5 µM), most hits filed as inhibitors. TR-FRET MBNL1-His/biotin-(CUG)12 binding, 665/545 ratio. Q9NR56. 280,000 compounds, 0.036% hits; active means well fitted inhibition curve with a large enough effect in the signal ratio, with a control signal flat, not every such curve was filed as active; inconclusive means small, poorly fitted or top-dose-only effect, or effect the other way, or a change in a side signal; inactive means no such curve, though single readings can be large or run the other way; the % refers to the signal ratio
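Compounds (final 92 nM to 58 uM) are added to His-tagged MBNL1 and biotin-(CUG)12, then terbium anti-His antibody and streptavidin-XL665 (5 nM final). After 60 min at room temperature, the 665/545 nm ratio is read.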
RORg inh: inhibitors of mouse ROR gamma transcriptional activity; P51450; Drosophila S2 Gal4-RORgamma UAS-luciferase reporter, 20 h; Potency, µM (titrated, usually from 53.6 µM), most hits filed as inhibitors; 310,000 compounds, 5.4% hits; further: nearly all actives have a fitted effect of over 60% in size
Target sequence (P51450 whole entry, looked up, the tested form may be a part): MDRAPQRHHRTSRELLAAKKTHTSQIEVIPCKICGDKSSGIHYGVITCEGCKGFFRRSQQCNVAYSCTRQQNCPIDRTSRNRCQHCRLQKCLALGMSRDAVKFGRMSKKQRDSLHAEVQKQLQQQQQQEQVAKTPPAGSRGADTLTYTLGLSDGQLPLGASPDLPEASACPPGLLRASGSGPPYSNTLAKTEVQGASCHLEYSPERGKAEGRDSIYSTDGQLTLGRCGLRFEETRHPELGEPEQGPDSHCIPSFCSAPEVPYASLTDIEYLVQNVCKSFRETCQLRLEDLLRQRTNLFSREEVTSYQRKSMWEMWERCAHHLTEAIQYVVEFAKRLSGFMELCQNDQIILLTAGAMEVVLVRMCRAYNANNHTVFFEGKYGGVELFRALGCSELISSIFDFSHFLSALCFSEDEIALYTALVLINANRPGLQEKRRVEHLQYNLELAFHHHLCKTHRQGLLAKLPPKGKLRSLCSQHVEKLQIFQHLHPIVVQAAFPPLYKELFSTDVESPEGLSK
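Stably transfected Drosophila Schneider cells are the test system, with ROR gamma fused to Gal4 and luciferase under UAS control; luminescence is read after 20 hr of 700 uM copper sulfate induction at ambient temperature.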
Each line names hits and unclear results; the compound was inactive in the other large screens; ! = not confirmed by another sample. Unless noted, the call rests on the fitted dose curve; in most records, active means well fitted curve in the direction sought with a large enough effect; inconclusive means small, poorly fitted or top-dose-only effect, or another doubt; inactive means no such curve, though single readings can be large; an effect the other way counts as inactive or inconclusive.

C=CCc1c(C)nc(C)nc1N/N=C/c1ccccc1O	Gal4-VP16 FLuc 5.01µM, CtBP-E1A inh -91.8, Six1-Eya2 inh -81.0, MBNL1 CUG block inconclusive, RORg inh inconclusive
Cc1cc(C)c2c(c1)-c1c(ssc1=S)C(C)(C)N2C(=O)CSc1nncn1C	CtBP-E1A inh -67, Six1-Eya2 inh -67, MBNL1 CUG block inconclusive
Cc1ccn2cc(CSc3ccccc3N)nc2c1	RORg inh 13µM
Cc1ccc(-n2cc(C(C)(C)C)[nH]c2=S)cc1	Gal4-VP16 FLuc 6.31µM, RORg inh 2.24µM
Cc1ccc(NC(=O)C(=O)Nc2ccccn2)cc1	Gal4-VP16 FLuc 5.62µM, RORg inh 6.31µM (no result: MBNL1 CUG block)
CCOc1ccc(-c2n[nH]c(C)c2-c2ccccc2OC)c(O)c1	Gal4-VP16 FLuc inconclusive, RORg inh 2µM
Cc1ccc(C)c(NC(=O)CCN2CCCC(C)C2)c1 (configuration not stated)	none (no result: CtBP-E1A inh, CBFb RUNX1 block)
COc1ccccc1-c1cnc(C(O)c2ccc(CN3CCCC3)cc2)[nH]1 (configuration not stated)	none (no result: Gal4-VP16 FLuc, CBFb RUNX1 block, MBNL1 CUG block, RORg inh)
O=C1C=C(c2ccoc2)N2CCC[C@H]2C1	none (no result: Gal4-VP16 FLuc, CBFb RUNX1 block, MBNL1 CUG block, RORg inh)
Cc1nc(N)sc1-c1csc(Nc2ncccn2)n1	Gal4-VP16 FLuc inconclusive, Six1-Eya2 inh inconclusive, CBFb RUNX1 block inconclusive, RORg inh 6.31µM
O=C(Nc1ccc(F)cc1)Nc1cccc(Br)c1	none (no result: Gal4-VP16 FLuc, CtBP-E1A inh, CBFb RUNX1 block, MBNL1 CUG block, RORg inh)
CC1(C)CC(=O)c2c(O)cc(OCC(=O)Nc3ccc(S(N)(=O)=O)cc3)cc2O1	none (no result: CBFb RUNX1 block)
Cc1[nH]n2c(=O)cc(C(C)C)nc2c1-c1ccccc1	Gal4-VP16 FLuc inconclusive, RORg inh 11µM
CCOCCCNC(=O)c1ccc(N2CC3CC(C2)c2cccc(=O)n2C3)c(NC(=O)Nc2cccc(OC)c2)c1 (configuration not stated)	none (no result: CtBP-E1A inh, CBFb RUNX1 block)
CNC(=S)Nc1sc2c(c1C(=O)OC)CCC2	Gal4-VP16 FLuc inconclusive, RORg inh 1.3µM (no result: MBNL1 CUG block)
COC(=O)[C@@H]1[C@@H](C)N(CCc2cc(OC)c(OC)c(OC)c2)C(=O)N[C@H]1c1ccccc1	none (no result: Gal4-VP16 FLuc, CtBP-E1A inh, Six1-Eya2 inh, MBNL1 CUG block, RORg inh)
CCOc1cc(NC(=S)NCC2CCCO2)c(OCC)cc1NC(=O)CC (configuration not stated)	none
O=C(CCc1cn(Cc2ccc(F)cc2)c2ccccc12)N1CCOCC1	Gal4-VP16 FLuc inconclusive (no result: CBFb RUNX1 block)
Cn1c(CCNS(=O)(=O)c2ccccc2)nnc1SCc1cccnc1	none (no result: CBFb RUNX1 block)
Cc1noc(C)c1CSCC(=O)Nc1nnc(CC(C)C)s1	none (no result: CBFb RUNX1 block)
COc1cc(-c2cc3nc(NCc4cccc(Cl)c4)ccn3n2)cc(OC)c1OC	none (no result: Gal4-VP16 FLuc, CBFb RUNX1 block, MBNL1 CUG block, RORg inh)
Cc1ccc2c(Cl)cc(Cl)c(OCC(=O)Nc3cccc(S(=O)(=O)N(C)C)c3)c2n1	Gal4-VP16 FLuc 10µM, RORg inh 5.01µM
c1ccc(CNc2ccc3ccccc3n2)nc1	Gal4-VP16 FLuc inconclusive, CtBP-E1A inh inconclusive, RORg inh 10µM
COc1ccc(-c2c(-c3ccc(OCC(=O)NN)cc3O)n[nH]c2C(F)(F)F)cc1	Gal4-VP16 FLuc 4.5µM, RORg inh 6.3µM
COc1ccc(C=NNC(=S)NN=Cc2ccc(OC)c(OC)c2)cc1OC	CtBP-E1A inh inconclusive (no result: Gal4-VP16 FLuc, CBFb RUNX1 block, MBNL1 CUG block, RORg inh)
CC(CNC(=O)CCCn1c(=O)c2cccn2c2cccnc21)c1ccccc1 (configuration not stated)	none (no result: Gal4-VP16 FLuc, CBFb RUNX1 block, MBNL1 CUG block, RORg inh)
COc1ccc(Cc2c(-c3cccc(Cl)c3)nc3cc(C)c(Br)c(C)n23)c(C)c1	none (no result: Gal4-VP16 FLuc, CBFb RUNX1 block, MBNL1 CUG block, RORg inh)
Cc1ccc(S(=O)(=O)CC(=O)Nc2ccccn2)cc1	none (no result: CBFb RUNX1 block)
COc1ccc(C(=O)CCN2CCCCCC2)cc1	Gal4-VP16 FLuc 5.01µM, RORg inh 3.16µM
Cc1ccn2cc(CC(=O)O)nc2c1	none
CC1=NN(C(=O)c2ccoc2C)C(O)(C(F)(F)F)C1 (configuration not stated)	Gal4-VP16 FLuc 10µM, RORg inh 3.5µM
COc1cccc(CNC(=O)Cc2ccc(S(=O)(=O)N3CCOCC3)s2)c1	none (no result: Gal4-VP16 FLuc, CBFb RUNX1 block, MBNL1 CUG block, RORg inh)
O=S(=O)(c1ccc(F)cc1F)N1CCN(CCO)CC1	none (no result: Gal4-VP16 FLuc, CBFb RUNX1 block, MBNL1 CUG block, RORg inh)
CCn1c(CNc2ccc(C(=O)O)cc2)nc2ccccc21	RORg inh 10µM
COc1ccc2c(c1)OC1=C(C(=O)CCC1)C2C1=C(O)CCCC1=O (configuration not stated)	RORg inh 11µM
O=C(CNC(=O)c1ccccc1Cl)c1ccccc1	RORg inh 8.9µM (no result: CBFb RUNX1 block)
Cc1cc([N+](=O)[O-])ccc1-c1ccc(/C=N/NC(=O)c2ccc(Br)o2)o1	Gal4-VP16 FLuc 7.9µM, RORg inh 7.1µM (no result: CBFb RUNX1 block)
CCCn1c(=O)c2ccccc2n2c(=S)[nH]nc12	none (no result: CBFb RUNX1 block)
COc1ccccc1Nc1nc(N)nc(CN2CC(C)CC(C)C2)n1 (configuration not stated)	RORg inh 8.91µM
Oc1ccc(/C=C\c2cc(O)cc(O)c2)cc1	Gal4-VP16 FLuc 13µM, RORg inh 3.5µM! (no result: CtBP-E1A inh, Six1-Eya2 inh, MBNL1 CUG block)
N#CCCNS(=O)(=O)c1ccc(C(=O)OCCCOC(=O)c2ccc(S(=O)(=O)NCCC#N)cc2)cc1	Gal4-VP16 FLuc 18µM, RORg inh 11µM (no result: CBFb RUNX1 block)
CCOC(=O)Cn1cnc2scc(-c3ccc(C)cc3)c2c1=O	none (no result: CBFb RUNX1 block)
